# In all, about 310,000 compounds went through this assay and about 14,000 (4.5%) showed an effect of 50% or more. The effect is printed as a negative number. The full list was thinned out, with strong results kept by preference.
# Target: human ether-à-go-go-related gene (hERG) potassium channel (human, UniProt Q12809)
# Assay: primary screen, population patch clamp on CHO cells stably expressing hERG; higher = less effect of the substance
# 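Also: peak tail current of the secondary pulse compared with the same well before compound.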
# Chain of human ether-à-go-go-related gene (hERG) potassium channel (Q12809 whole entry, looked up): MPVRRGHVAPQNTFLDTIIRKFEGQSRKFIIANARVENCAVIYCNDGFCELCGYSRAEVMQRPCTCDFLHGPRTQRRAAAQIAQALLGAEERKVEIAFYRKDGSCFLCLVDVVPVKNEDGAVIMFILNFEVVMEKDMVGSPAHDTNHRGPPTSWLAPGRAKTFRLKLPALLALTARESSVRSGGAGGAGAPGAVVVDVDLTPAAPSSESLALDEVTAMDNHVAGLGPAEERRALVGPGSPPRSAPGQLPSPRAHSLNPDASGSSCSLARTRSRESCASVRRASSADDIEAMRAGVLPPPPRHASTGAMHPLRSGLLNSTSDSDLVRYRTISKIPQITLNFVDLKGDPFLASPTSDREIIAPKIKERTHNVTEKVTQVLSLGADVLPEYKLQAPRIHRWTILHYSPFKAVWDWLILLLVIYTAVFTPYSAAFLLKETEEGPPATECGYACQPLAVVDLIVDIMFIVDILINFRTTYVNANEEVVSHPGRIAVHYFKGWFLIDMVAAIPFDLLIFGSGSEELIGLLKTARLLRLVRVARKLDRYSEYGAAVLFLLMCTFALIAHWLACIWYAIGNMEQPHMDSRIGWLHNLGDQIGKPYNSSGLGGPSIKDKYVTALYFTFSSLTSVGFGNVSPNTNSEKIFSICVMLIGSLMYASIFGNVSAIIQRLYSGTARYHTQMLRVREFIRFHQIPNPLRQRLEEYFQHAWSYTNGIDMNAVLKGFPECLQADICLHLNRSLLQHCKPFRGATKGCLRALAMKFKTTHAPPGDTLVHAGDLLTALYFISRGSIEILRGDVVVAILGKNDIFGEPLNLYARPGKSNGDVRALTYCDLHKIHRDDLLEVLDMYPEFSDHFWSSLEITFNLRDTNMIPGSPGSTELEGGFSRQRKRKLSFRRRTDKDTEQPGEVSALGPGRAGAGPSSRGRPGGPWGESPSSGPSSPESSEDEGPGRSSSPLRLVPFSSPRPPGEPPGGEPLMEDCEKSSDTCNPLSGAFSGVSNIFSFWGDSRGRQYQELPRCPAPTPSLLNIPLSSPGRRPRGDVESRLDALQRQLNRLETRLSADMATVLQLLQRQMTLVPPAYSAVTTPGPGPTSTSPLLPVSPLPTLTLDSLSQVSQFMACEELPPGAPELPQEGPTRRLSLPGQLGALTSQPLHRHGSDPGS
row,Compound,"hERG current change (%, negative = inhibition) at 10uM [%]"
1,COC(=O)c1ccc(/C=N/NC(=O)CC(=O)NCC(C)C)cc1,20.5
2,COCCN(C(=O)CCC(=O)Nc1ccccn1)C(C(=O)NC(C)C)c1ccc(Cl)cc1 (stereo not drawn),-5.58
3,Cc1cc(C)cc(NC(=O)c2ccc(S(=O)(=O)C(F)F)cc2)c1,-29.7
4,CC(=O)NCC(=O)N1CCCC(C(=O)c2ccc3c4c(cccc24)CC3)C1 (stereo not drawn),8.94
5,Cc1nc2ccccn2c(=O)c1CCN1CCC(C(=O)c2ccc(F)cc2)CC1,-73.3
6,Cc1nn(C)c(Cl)c1CN1CCC(CO)(CCOc2ccccc2)CC1,-54.7
7,O=C(Nc1ccc(O)cc1)C1CCCN1S(=O)(=O)c1ccc(F)cc1 (stereo not drawn),-1.44
8,COc1cc(Br)c(-c2sc(Nc3ccccc3)n[n+]2-c2ccccc2)cc1OC.[Cl-],-68.7
9,N#CCCN(Cc1cccnc1)C(=O)Nc1cccc(Cl)c1,-10.9
10,CCOC(=O)N1CCC(NC(=O)CC(NS(=O)(=O)c2ccc(C)cc2)c2ccco2)CC1 (stereo not drawn),-7.75
11,Cc1ccc(NC(=O)COC(=O)C2CC2(Cl)Cl)cc1C (stereo not drawn),-4.06
12,O=C(NCCc1nnc2ccc(NCc3ccccc3Cl)nn12)c1ccccc1,10.4
13,COc1cc(NC(=O)CS(=O)(=O)c2ccccc2)cc(OC)c1OC,11.3
14,Cc1nnc(C)n1/N=C/c1cc(Br)ccc1O,9.86
15,N/C(=N\OC(=O)c1ccc(Cl)c(Cl)c1)c1ccccn1,3.76
16,O=C1N(CC(=O)N2CCc3ccccc32)CCN1Cc1ccccc1Cl,-12.1
17,CC[n+]1c(/C=C2\C=C(C)CC(C)C2)sc2ccccc21.[I-] (stereo not drawn),6.92
18,c1ccc2oc(C3=NNC(=NC4CC4)SC3)cc2c1,-58.5
19,c1ccc(CSc2nc3ccccc3[nH]2)cc1,17.6
20,CCN1CCN(C(c2ccccc2F)c2nnnn2Cc2ccc3c(c2)OCO3)CC1.Cl (stereo not drawn),-37.6
21,CN(NS(=O)(=O)c1ccc(Br)cc1)c1nc(C(F)(F)F)nc2ccccc12,12.2

row,Compound,"hERG current change (%, negative = inhibition) at 10uM [%]"
1,CC(Oc1ccc(Cl)cc1Cl)C(=O)NCCC1=CCCCC1 (stereo not drawn),4.46
2,O=C(NNc1ccc(Cl)cc1)C1CCC1,16.6
3,CCOC(=O)Nc1ccc(C(=O)c2ccncc2)cc1,14.7
4,CCC(=O)NCCc1nc2ccccc2[nH]1,1.08
5,COc1ccc(C2c3cc(OC)c(OC)cc3CCN2C(=O)c2ccccc2)cc1OC (stereo not drawn),2.95
6,O=C(Nc1cc(C(F)(F)F)ccc1N1CCOCC1)c1ccccc1,12.6
7,CCOc1ccc2nc(N3CCOCC3)nc(C)c2c1,3.2
8,O=C(N/C(=C/C=C/c1ccccc1)C(=O)N1CCOCC1)c1ccccc1Cl,-16.6
9,O=C(CSc1ccc(Cl)cc1)N1CCCC1,16.6
10,O=C(Cn1nc(-c2ccccc2)c2ccccc2c1=O)NN1CCOCC1,5.24
11,COc1ccc(/C=N/NC(=O)c2ccccc2[N+](=O)[O-])cc1CN1CCc2cc(OC)c(OC)cc2C1C (stereo not drawn),-63.9
12,COc1ccc(C[C@H]2CN3C(=NC[C@H]3Cc3ccccc3)N2CCNC(=O)CCC2CCCCC2)cc1,-71.9
13,Cc1cc(NS(=O)(=O)c2ccc(NC(=O)CSc3nnc(-c4ccco4)n3C)cc2)nc(C)n1,5.75
14,Cc1cccc(NCc2ccc([N+](=O)[O-])s2)c1,-26.7
15,COc1ccc(C2SCC(=O)N2CCc2ccc(OC)c(OC)c2)cc1 (stereo not drawn),-31.3
16,CN1CCN(c2ccc(S(=O)(=O)N3CCCCC3)cc2NC(=O)/C=C/c2ccc(OC(F)F)cc2)CC1,-39.2
17,O=S(=O)(Nc1ccc(Br)cc1)c1cccc(NC(=S)NCCN2CCOCC2)c1,3.16
18,Cn1c(-c2sc3cc(C(F)(F)F)cnc3c2-c2ccccc2)n[nH]c1=S,20.1
19,O=C(CNC(=S)N(CCCN1CCOCC1)Cc1cccs1)N1CCCCCC1,-41.4
20,Cc1ccc(S(=O)(=O)N(CCC#N)CCN2CCCC2)cc1,-21.9
21,CCn1cc(C(=O)N2CCc3ccccc3C2)c(=O)c2cc(S(=O)(=O)N3CCCCC3)ccc21,-40.7

row,Compound,"hERG current change (%, negative = inhibition) at 10uM [%]"
1,O=C(c1ccco1)N1CCN(C(=O)C2CCCN(S(=O)(=O)Cc3ccccc3)C2)CC1 (stereo not drawn),-35.4
2,CCN1C(=O)[C@H]2[C@@H](c3ccc(SC4CCCCC4)c(OC)c3)N3CCCC[C@@]3(C(=O)OC)[C@H]2C1=O.O=C(O)C(F)(F)F,13
3,Cl.OC(COc1ccccc1)CN1CCC(Cc2ccccc2)CC1 (stereo not drawn),-79.3
4,COCCNC(=O)Nc1ccc2nc(-c3ccco3)c(-c3ccco3)nc2c1,4.08
5,Cc1cccc(N2CCN(C(=O)CCNS(=O)(=O)c3ccc4c(c3)CCC(=O)N4)CC2)c1C,-44.6
6,CCCC(=O)N1CCN(c2nnc(-c3ccc(C)cc3)c3ccccc23)CC1,-81.1
7,C/C(=N\NC(=O)COc1ccccc1F)c1cc2ccccc2o1,3.99
8,S=C1NCCc2ccccc2C1c1ccccc1 (stereo not drawn),-14.5
9,CC1CCCCN1S(=O)(=O)c1ccc(C(=O)N(CCCN(C)C)c2nc3cc4c(cc3s2)OCO4)cc1.Cl (stereo not drawn),-81.1
10,CN(C)c1ccc(S(=O)(=O)N2CCCCC2)cc1NC(=O)C1CSC2(C)CCC(=O)N12 (stereo not drawn),-22.3
11,O=C(Nc1ccnn1C1CCN(Cc2ccc(CO)o2)CC1)c1ccccc1,1.16
12,CC(C)Cc1oc(C(=O)O)cc1CN.Cl,-4.32
13,Cl.Cn1c(=N)n(CC(O)c2ccco2)c2ccccc21 (stereo not drawn),-9.79
14,CCOc1ccc(/C=N/NC(=O)c2ccccc2C)cc1CN1CC2CC(C1)c1cccc(=O)n1C2 (stereo not drawn),-26.8
15,CCC(C)NC(=O)CSc1nc2c(sc3ccccc32)c(=O)n1CCCN1CCOCC1 (stereo not drawn),-53.4
16,COc1ccc2c(c1OC)C(=O)O[C@@H]2[C@H]1c2c(cc3c(c2OC)OCO3)CCN1C,-2.49
17,CN(C)CCCn1c(=O)n(CCc2ccccc2)c(=O)c2c3c(sc21)CCCCC3,-70.4
18,CCCC(c1nnnn1Cc1ccco1)N1CCN(C(=O)c2ccco2)CC1.Cl (stereo not drawn),-11.8
19,CC1(C)Cc2nc3oc4c(SCC(N)=O)ncnc4c3cc2CO1,4.95
20,CNCCCOc1ccc(Cl)cc1C(C)(C)C.O=C(O)C(=O)O,-20.6
21,O=C(c1cc(-c2ccncc2)nc2ccccc12)N1CCN(S(=O)(=O)/C=C/c2ccccc2)CC1,-66.6

row,Compound,"hERG current change (%, negative = inhibition) at 10uM [%]"
1,CCCCN1C(=O)/C(=C/c2ccc(N3CCCCCC3)cc2)C(=O)NC1=S,-22.9
2,Cc1noc(C)c1S(=O)(=O)N1CCCN(C(=O)/C=C/c2ccccc2F)CC1,-70.9
3,CCOc1ccc(CN2CCNC(=O)C2CC(=O)NC2CCOCC2)cc1 (stereo not drawn),-44.7
4,O=C(Cc1ccccc1)N/N=C/c1ccccc1Cl,2.14
5,Cc1ccc(/C=C(\NC(=O)c2ccccc2)C(=O)NCCN2CCOCC2)o1,-3.91
6,Cc1ccc(C(=O)N2CCCC(CCC(=O)N3CCN(c4ccccn4)CC3)C2)cc1 (stereo not drawn),-9.9
7,O=C(CN1C(=O)CNC1=O)Nc1cccc(C(F)(F)F)c1,8.56
8,CCCOc1cccc(C2C(C(=O)c3ccc(C)o3)=C(O)C(=O)N2c2nc(C)c(C(C)=O)s2)c1 (stereo not drawn),9.66
9,COc1ccccc1NC(=O)CN(Cc1ccco1)C(=O)c1ccc(-n2nc(C)cc2C)cc1,-51.2
10,CCN1CCCC1CNC(=O)CN(C)S(=O)(=O)c1ccc(Cl)cc1 (stereo not drawn),-21.6
11,O=C(NC(=S)Nc1ccc(N2CCOCC2)cc1)c1cncc(Br)c1,19.5
12,O=C(NN1CCOCC1)c1cc(-c2ccc(Cl)c(Cl)c2)nc2ccccc12,10.8
13,CCCN(CC(=O)Nc1c(C)cccc1CC)C(=O)SCC,10
14,COc1ccc(N2CCN(C(=O)CCc3nnc4ccc(N5CCC(C)CC5)nn34)CC2)cc1,-66.1
15,Cc1ccc(CN(C)c2nc(-c3cccnc3)nc3ccccc23)o1,12.7
16,CC1=Nc2ccccc2NC(=O)C1Sc1nnc(C)s1 (stereo not drawn),-12.6
17,Br.O=C(c1ccc(Br)cc1)c1sc(N2CCOCC2)nc1-c1ccccc1,-1.44
18,CC(CCc1ccc(O)cc1)N(C)CCc1ccccc1 (stereo not drawn),-62.2
